# Test results from PMC7819943, “Rice protein-binding microarrays: a tool to detect cis-acting elements near promoter regions in rice”.
# Over roughly 68,000 sequences, “fluorescence intensity (a.u.)” has its median near 9,100; the highest 2% begin near 16,000. The list comes from a sample in which the highest values are over-represented; it also holds similar and randomly drawn sequences.
# Molecular target: OsWRKY34 (Oryza sativa, UniProt Q0JBA9 1-250)
# Experiment: protein-binding microarray (RPBM); PBS, 2% BSA, 51.3 ng/ul salmon testes DNA, 50 uM zinc acetate, 200 nM TF, 25 C, 1 h; high values mean tight binding
# Conditions: protein: recombinant; tags: N-terminal polyhistidine and DsRed monomer fusion (pET32a); label: CyDye5-dUTP incorporated in the synthesized complementary strand; 3' TTTTT single-stranded linker to array surface; dsDNA, one strand shown
# In short: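 Transcription factors were made in E. coli BL21-CodonPlus as N-terminal fusions to a polyhistidine tag and DsRed, then purified on Ni–NTA. After primer extension with Cy5-dUTP and blocking with 2% BSA, a custom Agilent array was exposed for 1 h at 25 °C to 200 nM protein in PBS, 2% BSA, salmon testes DNA and 50 µM zinc acetate. Washed arrays were scanned on an Axon 4000B, and the binding signal is per-feature fluorescence intensity in arbitrary units.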
# Sequence of OsWRKY34 (Q0JBA9 entry or part of it): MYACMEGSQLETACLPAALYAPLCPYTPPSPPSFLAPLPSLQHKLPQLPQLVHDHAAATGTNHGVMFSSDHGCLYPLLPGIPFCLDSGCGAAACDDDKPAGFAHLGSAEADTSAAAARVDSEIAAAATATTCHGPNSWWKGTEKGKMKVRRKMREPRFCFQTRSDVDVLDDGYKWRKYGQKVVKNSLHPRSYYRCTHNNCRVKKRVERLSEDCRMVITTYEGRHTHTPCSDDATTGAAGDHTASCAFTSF
row,Sequence,binding signal
1,CACTCAACCTAACTGTTGAACGGTCCTGTTCTGGCCAACGCGGAGTCACCTAGTGCAG,8890 fluorescence intensity (a.u.)
2,CTCCGTCCTTAAATATTTGACGTCGTTGACTTTTTTAAACCGGAGTCACCTAGTGCAG,26000 fluorescence intensity (a.u.)
3,CTATGGTTTGGTTTGAATTTTACTGTTGTATGCTGTTCCCCGGAGTCACCTAGTGCAG,8660 fluorescence intensity (a.u.)
4,TTTAAATAAAACGAATGGTCAAACGTTGATAAAAAGTCAACGGAGTCACCTAGTGCAG,13300 fluorescence intensity (a.u.)
5,GCAGCATCACCCGCAGCCGCCGCCGCCGCCGCCATGGACTCGGAGTCACCTAGTGCAG,10100 fluorescence intensity (a.u.)
6,GGGTGGCGTCCTGTTGTCATCTTTTATCCCTCTTGAATTCCGGAGTCACCTAGTGCAG,21500 fluorescence intensity (a.u.)
7,ACCTACCACCACCTTACCCTCTCGCTGACATCCCGGCCCCCGGAGTCACCTAGTGCAG,12000 fluorescence intensity (a.u.)
8,TCCCTTCCCTGTTCCTGGCGACGTGTCACCTTCTTATTCGCGGAGTCACCTAGTGCAG,8050 fluorescence intensity (a.u.)
9,CTACCTCTATATTTTAATTTTAATGTATGACGTCGTTGACCGGAGTCACCTAGTGCAG,11100 fluorescence intensity (a.u.)
10,CTTTCTTTTTCCTTCTCTCTCTCTTTTCTTTCTTTTCTTTCGGAGTCACCTAGTGCAG,13600 fluorescence intensity (a.u.)
11,CTCCCTCGTCTTTCTGCTGGCCACCACCCTCCCCGTCTTCCGGAGTCACCTAGTGCAG,12300 fluorescence intensity (a.u.)
12,TTGTTGTAAAGCTTATGGGTCTACTTTCATATGGTTTTGGCGGAGTCACCTAGTGCAG,64100 fluorescence intensity (a.u.)
13,GGTCGTCGTCTTTGCATTGTCTCCTTGTCCGGTACGTTGGCGGAGTCACCTAGTGCAG,9400 fluorescence intensity (a.u.)
14,CCGCATCCTTCTTGGACTTCTGTTTTGTTGTTGGCCATGGCGGAGTCACCTAGTGCAG,11100 fluorescence intensity (a.u.)
15,CTCTTCTCCTCCAAGGATGGGGAGGTGGGGATGGTGGGGACGGAGTCACCTAGTGCAG,19400 fluorescence intensity (a.u.)
16,GTATGACGCCGTTGACTTTTCGATCAACGTTTGACTATTTCGGAGTCACCTAGTGCAG,25300 fluorescence intensity (a.u.)
17,AACGGTTCTTCTGGTCATTTCCAATTCGCCATCCGTCTGTCGGAGTCACCTAGTGCAG,8930 fluorescence intensity (a.u.)
18,TCATATGGGTTGGTGTATGTGTATTGTGAGTCTGTGTTTGCGGAGTCACCTAGTGCAG,8300 fluorescence intensity (a.u.)
19,ATTTTTTAAGTGTACGTTGTTGTTGACTTTTTTTATTAACCGGAGTCACCTAGTGCAG,14400 fluorescence intensity (a.u.)
20,AGTAAAGTCCATCACCGGTCCCTAAACTTGTACCGCTATGCGGAGTCACCTAGTGCAG,8810 fluorescence intensity (a.u.)
21,CTAGTTGTGTTTGTTAATTTCTTTCTATACATGGGTTACCCGGAGTCACCTAGTGCAG,11700 fluorescence intensity (a.u.)

row,Sequence,binding signal
1,CATCCGATTCCTATGTATTTCTTGCGGTCTAATCAAACGACGGAGTCACCTAGTGCAG,10200 fluorescence intensity (a.u.)
2,TCATTGACTTTTCGATCAACGTTTGACCATTTGTTTTATTCGGAGTCACCTAGTGCAG,16700 fluorescence intensity (a.u.)
3,GAGTGGGTGTGGGTTTTCTAGTGGGCAGATTTAGTTTTAACGGAGTCACCTAGTGCAG,17200 fluorescence intensity (a.u.)
4,TGTATAGTTTAGGGGTGAAGATTTCTGGTTTTGTGGTTAACGGAGTCACCTAGTGCAG,11500 fluorescence intensity (a.u.)
5,TTGTTCTCTTTTTTTTTGCGTGCGTTGACTTTATCTTCAACGGAGTCACCTAGTGCAG,19900 fluorescence intensity (a.u.)
6,AGTGGTGATCGCCGCGGTTGGGTTTCTTGGATTGGGCTGTCGGAGTCACCTAGTGCAG,8720 fluorescence intensity (a.u.)
7,TTCTCCTATCTTCAACATTTGCTTTGTTACGTTTTTGACTCGGAGTCACCTAGTGCAG,9560 fluorescence intensity (a.u.)
8,GGCGGTGGGTGGGTGGAGCCGTGGAGGGATGGAGGGAGGGCGGAGTCACCTAGTGCAG,37900 fluorescence intensity (a.u.)
9,CAGACTTTTCAGCTTCGGTTTCCCTTGTTTCTGATCTTTCCGGAGTCACCTAGTGCAG,8440 fluorescence intensity (a.u.)
10,CCTTTTGGACGTACGTCGATAGTTGGGTAAATATGAAAAACGGAGTCACCTAGTGCAG,11400 fluorescence intensity (a.u.)
11,TACTGTTGCTGCTAGTTCACCATTTGCGCATTTCCTCTTCCGGAGTCACCTAGTGCAG,11700 fluorescence intensity (a.u.)
12,CAAACAAAATGGGTTTCTTCTTACGGTTGTGGGCTTTTTCCGGAGTCACCTAGTGCAG,17400 fluorescence intensity (a.u.)
13,TTGACGGAGCATCTATACCCGGTTTTGTAGTTCATGAACACGGAGTCACCTAGTGCAG,9100 fluorescence intensity (a.u.)
14,TTATACTCCCTCCGTTTCGAAATGTTTGACGCCGTTGACTCGGAGTCACCTAGTGCAG,11400 fluorescence intensity (a.u.)
15,CGTTCTCTCTCTCCTAGAACCACAGTTCAACCACTGTTTCCGGAGTCACCTAGTGCAG,8580 fluorescence intensity (a.u.)
16,GTTGTTTGGTTGCGTGAGGAGAGGAGGAGGAGGAGGAGGACGGAGTCACCTAGTGCAG,8200 fluorescence intensity (a.u.)
17,TTGACCTTTTCTCACATGTTTAACCATTCGTCTTATTTAACGGAGTCACCTAGTGCAG,13500 fluorescence intensity (a.u.)
18,GTCTCGCTTTCTCTCTCTAGGGTTTTTCCCCACTTTCGTTCGGAGTCACCTAGTGCAG,13700 fluorescence intensity (a.u.)
19,GCATAACTAATGGTCTGTTTACTTTGATGGCATTTTCAATCGGAGTCACCTAGTGCAG,9570 fluorescence intensity (a.u.)
20,GGTTTTTCCTAGTTTTGAGATTTACGTGCTATTTTGTGAACGGAGTCACCTAGTGCAG,8950 fluorescence intensity (a.u.)
21,CTGCTTCTTTTGTTTGGTTGGTTTCAGGGCTTCGTGGCCACGGAGTCACCTAGTGCAG,17800 fluorescence intensity (a.u.)

row,Sequence,binding signal
1,TATATATTGTTTTTTTTTACGTTGTTGGTTCCGGATGTGACGGAGTCACCTAGTGCAG,9930 fluorescence intensity (a.u.)
2,CCTCCTTGTTGCGGTCGTCTTTCGCTCTATCTTCCTTGTCCGGAGTCACCTAGTGCAG,11100 fluorescence intensity (a.u.)
3,TGATTGTGTTTGTAGACTTGGTTGGTATTGTTGAACGGATCGGAGTCACCTAGTGCAG,11800 fluorescence intensity (a.u.)
4,GATTTTTCTTTACATGTTCTTTTTCATCGATCTTTTGAGACGGAGTCACCTAGTGCAG,9460 fluorescence intensity (a.u.)
5,CTCTACTTCTAATGTTCCTTATTTTTTTTCCGAGTTTCTACGGAGTCACCTAGTGCAG,9390 fluorescence intensity (a.u.)
6,TCATACATGTGATCACTCACTCACTCTCACACACACTCTCCGGAGTCACCTAGTGCAG,10100 fluorescence intensity (a.u.)
7,ATATAGCTTGCTTGTTCGGTTGTTCCACTGTTCCGTGAGGCGGAGTCACCTAGTGCAG,8310 fluorescence intensity (a.u.)
8,TCTCTTCCTTGCTGTGGTGGCGGCGGGCGGGAGGGCGGCGCGGAGTCACCTAGTGCAG,35000 fluorescence intensity (a.u.)
9,GAGAGGAGGTGGTGGGAAGTGGCGGCTAGGGTTTGGGTGGCGGAGTCACCTAGTGCAG,11300 fluorescence intensity (a.u.)
10,AAACTGCCAGCTTTCTGCATCTCTCCGCCCTCATGATGCGCGGAGTCACCTAGTGCAG,9490 fluorescence intensity (a.u.)
11,ATTTAGTTCTCAACATACCCCTTTTCATCTTTTTGTCAGACGGAGTCACCTAGTGCAG,8840 fluorescence intensity (a.u.)
12,AATCTGTGGGCAGGGGCGGCGACGTCGGCGGGCGAGGGCTCGGAGTCACCTAGTGCAG,8660 fluorescence intensity (a.u.)
13,GCTCGGTGTGGCGATCTCACAGCCGCATATCGCATTTCACCGGAGTCACCTAGTGCAG,8680 fluorescence intensity (a.u.)
14,AGGGAGCCTATTTTAATGTATGACACCGTTGACTTTTTTGCGGAGTCACCTAGTGCAG,19200 fluorescence intensity (a.u.)
15,ACCGGTGGCTTTGTTTGGTTCCACGGTCTTCAGGTTGGGACGGAGTCACCTAGTGCAG,8130 fluorescence intensity (a.u.)
16,GTACTCCCTCTGACCCTAAATATTTGACGTCGTTGACTTTCGGAGTCACCTAGTGCAG,16300 fluorescence intensity (a.u.)
17,TGTGATTTGCACCGCATACTTTCCCCGACAATAGATCATCCGGAGTCACCTAGTGCAG,8850 fluorescence intensity (a.u.)
18,CCCACCATTTTATATTATAAGCTGTTTGACTTTTTCTTAACGGAGTCACCTAGTGCAG,13100 fluorescence intensity (a.u.)
19,ATATTTTTTCTGTGTTTTGCAATCTTCTATTTTACACTTTCGGAGTCACCTAGTGCAG,11200 fluorescence intensity (a.u.)
20,GCTATACATCTTTCCACTACTTCTCCTCAGCTCGCTTTCCCGGAGTCACCTAGTGCAG,8130 fluorescence intensity (a.u.)
21,GCGGGACTTGCAGATCCGAGCGGGCGGGGCGGGGCGGGTTCGGAGTCACCTAGTGCAG,22000 fluorescence intensity (a.u.)

row,Sequence,binding signal
1,AATCGCCGTTCTAGCTTTTTGGTCTTGGTCTTTTTTTATCCGGAGTCACCTAGTGCAG,21400 fluorescence intensity (a.u.)
2,CCTCAACCGTGACTCAGTTATTCAGTTCGACACCCAGCCGCGGAGTCACCTAGTGCAG,8070 fluorescence intensity (a.u.)
3,ATCTATCACCATCTCTCCTTGATCTTGTGCACCTTACAAACGGAGTCACCTAGTGCAG,16800 fluorescence intensity (a.u.)
4,ATGTTTGACACCGTTGATTTTTTAACACATGTTTGACCGTCGGAGTCACCTAGTGCAG,9910 fluorescence intensity (a.u.)
5,TGACGCCGTTGACTTTTTTAAACATGTTTGATCGTTCGTCCGGAGTCACCTAGTGCAG,35900 fluorescence intensity (a.u.)
6,ATTTGATGCCGTTGACTTTTTTAAATATGTTTAACCGTTCCGGAGTCACCTAGTGCAG,33000 fluorescence intensity (a.u.)
7,TGGGGTTTTCAGCTTGCCAATGCTGCATTATCTTCTTTTTCGGAGTCACCTAGTGCAG,17200 fluorescence intensity (a.u.)
8,ATTGTCCATGATGTTCTTCCTTTTCTTTTTCGTTGTCAAACGGAGTCACCTAGTGCAG,10300 fluorescence intensity (a.u.)
9,TCCGTATTTTAATTAACGACGTCGTTGACTTTTTAACCACCGGAGTCACCTAGTGCAG,24200 fluorescence intensity (a.u.)
10,GAGGGAGGGAGGGAGGGAGACCGCGAGTGTGAGTGACTGCCGGAGTCACCTAGTGCAG,10200 fluorescence intensity (a.u.)
11,GCAAAAGCCAAACTGAATTCCCGACGCGTGCGCGCGCGCACGGAGTCACCTAGTGCAG,8180 fluorescence intensity (a.u.)
12,GAAATGTCAAATATTTGTTAAAAAGTCAACGGCGTCATACCGGAGTCACCTAGTGCAG,11900 fluorescence intensity (a.u.)
13,ATTTCGGATTTGTATGTATTGTGTTTTTTTAAAAAAAATTCGGAGTCACCTAGTGCAG,9880 fluorescence intensity (a.u.)
14,GTGGGTGTTTGCGAGCTTTTGTTCGTATGCTTTTTTACTTCGGAGTCACCTAGTGCAG,9960 fluorescence intensity (a.u.)
15,ATTTTGTTTCTCCTTGGTTGGTTTTGCTTCACCTAGATCACGGAGTCACCTAGTGCAG,11200 fluorescence intensity (a.u.)
16,TTTTATATCCCTCACCGTACGATCCAACGTTCCGATTTCTCGGAGTCACCTAGTGCAG,8890 fluorescence intensity (a.u.)
17,ATACCGTGATTGGGATTACCTGTGACCTTGCCTATTTGACCGGAGTCACCTAGTGCAG,9120 fluorescence intensity (a.u.)
18,TGACTTTTTTAAATATGTTTGACCGTTCGTCTTATTGAAACGGAGTCACCTAGTGCAG,8190 fluorescence intensity (a.u.)
19,ATCCAGTGAGCTCGAGGCTTCCCATCTATCCGCCGTTGGTCGGAGTCACCTAGTGCAG,8260 fluorescence intensity (a.u.)
20,CTGTTCCGCCACCTACCACCGAGCCGTTGTCTCCCATGACCGGAGTCACCTAGTGCAG,10100 fluorescence intensity (a.u.)
21,GGCATTTGGGTGTTATGCATGCCGGCCGGCCCGTACGTACCGGAGTCACCTAGTGCAG,11700 fluorescence intensity (a.u.)
